Assay results published in PubChem BioAssay (Tox21).
Records with an inconclusive call do not appear. Active and inactive are the calls of the source. Unless noted, calls come from the whole dose curve; as a rule, active = well fitted curve in the direction sought with a large enough effect in the repeat runs; inconclusive = weak or mixed curves; inactive = no such curve, though single readings can be large; an effect the other way counts as inactive or inconclusive.

What was measured:
[1] = target: Retinoic acid receptor RXR-alpha (Homo sapiens) (UniProt P19793); assay: qHTS assay to identify small molecule agonists of the RXR signaling pathway (AID 1159527; calls by dose curve; note: nearly all actives have a fitted effect of over 35% in size)
Summary of the method: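 Compounds in DMSO were added to RXR-alpha-UAS-bla HEK 293T cells kept in 2% charcoal-stripped serum, and incubated 16 hr at 37 C with 5% CO2. Reporter signal came from a 2 hr B/G FRET substrate step.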

[2] = qHTS assay to identify small molecule agonists of the RXR signaling pathway - cell viability counter screen (AID 1159529);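 note: HEK 293T cells carrying an RXR-alpha UAS beta-lactamase reporter; series mostly up to about 77 µM; nearly all actives have a fitted effect of over 50% in size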
Summary of the method: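 Counter screen: CellTiter-Glo luminescence. Cells: RXR-alpha-UAS-bla HEK 293T. Medium: 2% charcoal-stripped FBS. Treatment: 16 h, 37 C. Reagent incubation: 30 min, RT.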

[3] = qHTS assay to identify small molecule antagonists of the retinoid acid receptor (RAR) signaling pathway - cell viability counter screen (AID 1159551); note: nearly all actives have a fitted effect of over 35% in size
Summary of the method: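 Retinol-stimulated (1 uM final) C3RL4 cells, compound 6 h, 37 C; readout CellTiter-Glo luminescence (ATP) after 30 min RT incubation.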

[4] = qHTS assay to identify small molecule antagonists of the estrogen related receptor (ERR) signaling pathway - cell viability counter screen (AID 1224818); note: series mostly up to about 46 µM
Summary of the method: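 After a 6 h pre-incubation, ERR cells were dosed by pin tool with compounds, positive/negative controls or DMSO alone. Following 17.5 h at 37 C and 30 min with CellTiter-Fluor, fluorescence was recorded.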

[5] = qHTS assay to identify small molecule antagonists of the estrogen related receptor (ERR) signaling pathway (AID 1224819;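 note: luminescence from an ERR-driven luciferase reporter measured with One-Glo reagent; series mostly up to about 46 µM; nearly all actives have a fitted effect of over 50% in size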)
Summary of the method: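 Luminescence readout (One-Glo, 30 min, RT) of ERR cell line after 18 h compound exposure at 37 C; cells seeded 2,000/well, pre-incubated 6 h, compounds pinned from DMSO stocks.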

[6] = qHTS assay to identify small molecule agonists of the estrogen related receptor (ERR) signaling pathway (AID 1224820)
Summary of the method: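 Quantitative HTS of the LOPAC library used NTP ERR reporter cells treated 18 h at 37 C. Signal is luminescence after One-Glo addition and a 30 min room-temperature incubation.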

[7] = qHTS assay to identify small molecule antagonists of the estrogen related receptor signaling pathway with the pleiotropic PPARgamma coactivator (PGC) cell viability counter screen (AID 1224822; note: series mostly up to about 46 µM)
Summary of the method: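 PGC/ERR cells were plated at 2,000 per well and allowed 6 h to settle before compound addition. Following 17.5 h at 37 C, CellTiter-Fluor reagent was added and fluorescence was read 30 min later.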

[8] = qHTS assay to identify small molecule agonists of the estrogen related receptor signaling pathway with the pleiotropic PPARgamma coactivator (PGC) (AID 1224823)
Summary of the method: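 Cell-based luciferase assay in the NTP-supplied PGC/ERR line, 2,000 cells/well; 18 h compound exposure at 37 C, luminescence after One-Glo.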

[9] = qHTS assay to identify small molecule antagonists of the estrogen related receptor (ERR) signaling pathway from Tox21 library - cell viability counter screen (AID 1224834); note: nearly all actives have a fitted effect of over 30% in size
Summary of the method: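 After 17.5 h of compound exposure at 37 C, ERR cells are incubated with CellTiter-Fluor for 30 min and fluorescence intensity serves as the viability measure.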

[10] = target: Luciferin 4-monooxygenase (Photinus pyralis) (UniProt P08659); assay: qHTS assay to identify small molecule inhibitors of firefly luciferase (AID 1224835); note: series mostly up to about 120 µM; nearly all actives have a fitted effect of over 25% in size
Summary of the method: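 Quantitative HTS format; KM concentrations of both substrates. Purified P. pyralis FLuc activity quantified from luminescence images.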

[11] = qHTS assay to identify small molecule agonists of the constitutive androstane receptor (CAR) signaling pathway - cell viability counter screen (AID 1224836); note: series mostly up to about 92 µM; nearly all actives have a fitted effect of over 45% in size
Summary of the method: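 Double-stable HepG2 hepatoma cells (hCAR plus CYP2B6-2.2kb) are treated for 23 h at 37 C with test compounds in 15-point concentration series. PK11195 at 0.75 uM final is co-added. Cell viability is quantified by CellTiter-Fluor.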

[12] = qHTS assay to identify small molecule antagonists of the constitutive androstane receptor (CAR) signaling pathway - cell viability counter screen (AID 1224837); note: series mostly up to about 92 µM; nearly all actives have a fitted effect of over 45% in size
Summary of the method: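 Counter screen run in HepG2-CYP2B6-hCAR cells: 4 hr settle, compound titration (15 concentrations) with 50 nM CITCO, 23 hr at 37 C/5% CO2, CellTiter-Fluor fluorescence.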

[13] = target: Nuclear receptor subfamily 1 group I member 3 (Homo sapiens) (UniProt Q14994); assay: qHTS assay to identify small molecule antagonists of the constitutive androstane receptor (CAR) signaling pathway (AID 1224838);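 note: HepG2 cells stably expressing hCAR with CYP2B6 luciferase reporter stimulated by CITCO; nearly all actives have a fitted effect of over 40% in size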
Summary of the method: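 Cell line: HepG2 double-stable for hCAR and CYP2B6-2.2kb reporter. Agonist: CITCO, 50 nM final. Compounds: 15 concentrations, 24 h, 37 C. Detection: ONE-Glo luminescence.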

[14] = target: Nuclear receptor subfamily 1 group I member 3 (Homo sapiens) (UniProt Q14994); assay: qHTS assay to identify small molecule agonists of the constitutive androstane receptor (CAR) signaling pathway (AID 1224839);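 note: HepG2 cells stably carrying human CAR and a CYP2B6 luciferase reporter; series mostly up to about 92 µM; nearly all actives have a fitted effect of over 15% in size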
Summary of the method: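 Readout: firefly luciferase luminescence via ONE-Glo. System: HepG2 double-stable for hCAR and CYP2B6-2.2kb. Conditions: 15-point compound titration, PK11195 at 0.75 uM final, 24 h incubation.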

[15] = qHTS assay to identify small molecule antagonists of the estrogen related receptor signaling pathway with the pleiotropic PPARgamma coactivator (PGC) from Tox21 10K library - cell viability counter screen (AID 1224840; active = well fitted cell-killing curve with a large enough effect in the repeat runs, not every such curve was filed as active; note: nearly all actives have a fitted effect of over 40% in size)
Summary of the method: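 Following seeding of 2,000 PGC/ERR cells/well and 6 hours' incubation, test compounds were delivered in DMSO. The plates then sat 17.5 hours at 37 C before a fluorogenic live-cell protease reagent (CellTiter-Fluor) was read after 30 min.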

[16] = qHTS assay to identify small molecule antagonists of the estrogen related receptor signaling pathway with the pleiotropic PPARgamma coactivator (PGC) from Tox21 10K library (AID 1224841; call rule not given here; note: series mostly up to about 92 µM; actives are mostly falling curves and most rising ones were filed inactive; nearly all actives have a fitted effect of over 50% in size)
Summary of the method: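 qHTS antagonist format: PGC/ERR cells, 2k/well, compound in DMSO by pin transfer after 6 h attachment, 18 h treatment at 37 C, One-Glo luminescence read at 30 min.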

[17] = qHTS assay to identify small molecule agonists of the estrogen related receptor signaling pathway with the pleiotropic PPARgamma coactivator (PGC) from Tox21 10K library (AID 1224842); note: nearly all actives have a fitted effect of over 15% in size
Summary of the method: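 PGC/ERR reporter cells (NTP line) were seeded 2,000 per well, rested 6 h at 37 C/5% CO2, then pin-dosed with compounds in DMSO for 18 h at 37 C; luciferase read by One-Glo luminescence after 30 min at room temperature.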
% is set by controls: 0 for no effect and ±100 for the full control effect.

Chain of Retinoic acid receptor RXR-alpha (Homo sapiens) (P19793 whole entry, looked up): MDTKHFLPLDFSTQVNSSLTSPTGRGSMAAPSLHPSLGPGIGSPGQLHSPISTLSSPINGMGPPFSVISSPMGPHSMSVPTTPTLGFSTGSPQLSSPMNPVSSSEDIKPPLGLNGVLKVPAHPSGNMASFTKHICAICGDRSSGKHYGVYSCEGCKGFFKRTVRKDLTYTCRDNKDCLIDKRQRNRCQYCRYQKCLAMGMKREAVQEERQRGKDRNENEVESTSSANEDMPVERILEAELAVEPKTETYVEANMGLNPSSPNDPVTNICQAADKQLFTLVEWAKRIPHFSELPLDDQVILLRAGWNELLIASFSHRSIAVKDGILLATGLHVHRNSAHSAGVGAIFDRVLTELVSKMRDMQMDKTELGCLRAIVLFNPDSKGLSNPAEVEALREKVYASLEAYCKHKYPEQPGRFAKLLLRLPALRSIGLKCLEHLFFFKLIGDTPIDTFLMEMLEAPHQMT
Chain of Luciferin 4-monooxygenase (Photinus pyralis) (P08659 whole entry, looked up): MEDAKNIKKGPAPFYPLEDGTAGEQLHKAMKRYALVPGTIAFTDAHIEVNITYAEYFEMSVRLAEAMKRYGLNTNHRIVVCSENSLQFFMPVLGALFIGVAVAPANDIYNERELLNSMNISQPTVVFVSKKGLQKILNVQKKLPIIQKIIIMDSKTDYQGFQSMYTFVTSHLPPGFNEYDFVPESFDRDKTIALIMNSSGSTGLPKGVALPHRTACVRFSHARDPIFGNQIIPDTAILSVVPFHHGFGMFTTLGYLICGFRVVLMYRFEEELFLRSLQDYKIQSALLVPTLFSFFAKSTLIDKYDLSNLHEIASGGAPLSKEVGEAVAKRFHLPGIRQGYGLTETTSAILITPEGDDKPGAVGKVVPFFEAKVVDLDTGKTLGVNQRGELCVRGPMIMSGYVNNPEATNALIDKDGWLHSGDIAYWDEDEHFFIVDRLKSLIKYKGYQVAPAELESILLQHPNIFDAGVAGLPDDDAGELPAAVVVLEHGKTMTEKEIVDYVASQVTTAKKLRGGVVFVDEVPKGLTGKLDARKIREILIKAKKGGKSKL
Chain of Nuclear receptor subfamily 1 group I member 3 (Homo sapiens) (Q14994 whole entry, looked up): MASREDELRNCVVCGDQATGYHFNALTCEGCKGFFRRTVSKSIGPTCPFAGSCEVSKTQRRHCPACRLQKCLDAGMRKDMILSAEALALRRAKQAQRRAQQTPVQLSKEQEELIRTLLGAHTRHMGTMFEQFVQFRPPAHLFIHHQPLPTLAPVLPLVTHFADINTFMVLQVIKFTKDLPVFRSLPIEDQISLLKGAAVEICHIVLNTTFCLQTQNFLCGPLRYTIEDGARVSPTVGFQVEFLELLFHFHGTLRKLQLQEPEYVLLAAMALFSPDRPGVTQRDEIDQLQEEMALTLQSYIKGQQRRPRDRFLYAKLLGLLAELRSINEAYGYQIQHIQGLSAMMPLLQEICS

CN1CCN(CC(=O)N2c3ccccc3C(=O)Nc3cccnc32)CC1
inactive: activation [1] 4.73% [at 6.98 µM] | activity change, negative = cytotoxicity [2] 0.873% [at 6.97 µM] | activity change, negative = cytotoxicity [3] 0.488% [at 8.39 µM] | outcome [4] | outcome [5] | outcome [6] | outcome [7] | outcome [8] | viability change, negative = cytotoxic [9] 2.62% [at 8.39 µM] | activity change, negative = inhibition [10] 1.23% [at 10.5 µM] | viability change, negative = cytotoxic [11] -1.77% [at 8.39 µM] | activity change, negative = cytotoxicity [12] 7.37% [at 8.39 µM] | activity, negative = inhibition [13] -1.39% [at 8.39 µM] | activation [14] -1% [at 8.39 µM] | viability change, negative = cytotoxic [15] 8.41% [at 8.39 µM] | activity, negative = inhibition [16] 2.2% [at 8.39 µM] | activation [17] 0.61% [at 8.39 µM]

CCCC(=O)C(C)=O
inactive: Potency [1] | outcome [2] | outcome [3] | Potency [9] | Potency [10] | Potency [11] | Potency [12] | outcome [13] | Potency [14] | outcome [15] | Potency [16] | outcome [17]

O=C(CCN1CCN(CCO)CC1)N1c2ccccc2Sc2ccc(C(F)(F)F)cc21
inactive: Potency [1] | outcome [2] | outcome [3] | Potency [9] | Potency [10] | Potency [11] | Potency [12] | outcome [13] | Potency [14] | outcome [15]

Cc1ccc(C=O)cc1C
inactive: Potency [1] | outcome [2] | outcome [3] | Potency [9] | Potency [10] | Potency [11] | Potency [12] | outcome [13] | Potency [14] | outcome [15]

CC(C)CCCC(C)(C)O
inactive: Potency [1] | outcome [2] | outcome [3] | Potency [9] | Potency [10] | Potency [11] | Potency [12] | outcome [13] | Potency [14] | outcome [15]

CCCCNC1CC(C)(C)NC(C)(C)C1
inactive: Potency [1] | outcome [2] | outcome [3] | Potency [9] | Potency [10] | Potency [11] | Potency [12] | outcome [13] | Potency [14] | outcome [15] | Potency [16] | outcome [17]

O=C(O)Cc1cn(-c2ccccc2)nc1-c1ccc(Cl)cc1
inactive: Potency [1] | outcome [2] | outcome [3] | Potency [9] | Potency [10] | Potency [11] | Potency [12] | outcome [13] | Potency [14] | outcome [15]

CN=C(NC#N)Nc1ccc(C2=NNC(=O)CC2C)cc1 (stereo not drawn)
inactive: Potency [1] | outcome [2] | outcome [3] | Potency [9] | Potency [10] | Potency [11] | Potency [12] | outcome [13] | Potency [14] | outcome [15] | Potency [16] | outcome [17]

C[Si](C)=O
inactive: activation [1] 8.36% [at 6.98 µM] | activity change, negative = cytotoxicity [2] 0.062% [at 6.97 µM] | activity change, negative = cytotoxicity [3] 3.8% [at 8.39 µM] | viability change, negative = cytotoxic [9] 2.07% [at 8.39 µM] | viability change, negative = cytotoxic [11] 2.34% [at 8.39 µM] | activity change, negative = cytotoxicity [12] 1.39% [at 8.39 µM] | activity, negative = inhibition [13] -3.72% [at 8.39 µM] | activation [14] -0.11% [at 8.39 µM] | viability change, negative = cytotoxic [15] 10.2% [at 8.39 µM] | activity, negative = inhibition [16] -4.65% [at 8.39 µM] | activation [17] -1.46% [at 8.39 µM]

COCCOCCOCCOCCOCCO
inactive: Potency [1] | outcome [2] | outcome [3] | Potency [9] | Potency [11] | Potency [12] | outcome [13] | Potency [14] | outcome [15] | Potency [16] | outcome [17]

C[C@@H](Oc1ccc(CNC(=O)c2cccnc2Oc2ccc3c(c2)OCO3)c(F)c1)C(=O)O
inactive: Potency [1] | outcome [2] | outcome [3] | Potency [9] | Potency [10] | Potency [12] | outcome [13] | Potency [14] | outcome [15] | Potency [16] | outcome [17]

CC(C)(C)NC(N)=O
inactive: Potency [1] | outcome [2] | outcome [3] | Potency [9] | Potency [10] | Potency [11] | Potency [12] | outcome [13] | Potency [14] | outcome [15] | Potency [16] | outcome [17]

Cc1cc(Cl)c(C)cc1Cl
inactive: Potency [1] | outcome [2] | outcome [3] | Potency [9] | Potency [11] | Potency [12] | outcome [13] | Potency [14] | outcome [15] | Potency [16] | outcome [17]

Cc1ccccc1OCC(O)CO (stereo not drawn)
inactive: Potency [1] | outcome [2] | outcome [3] | Potency [9] | Potency [11] | Potency [12] | outcome [13] | Potency [14] | outcome [15] | Potency [16] | outcome [17]

Cc1cccc(C)c1NC(=O)c1ccccc1C(=O)O
inactive: Potency [1] | outcome [2] | outcome [3] | Potency [9] | Potency [10] | Potency [12] | outcome [13] | Potency [14] | outcome [15] | Potency [16] | outcome [17]

CCCCC(CC)COCCO (stereo not drawn)
inactive: Potency [1] | outcome [2] | outcome [3] | Potency [9] | Potency [10] | Potency [11] | Potency [12] | outcome [13] | Potency [14] | outcome [15] | Potency [16] | outcome [17]
